Screens deposited in PubChem by National Center for Advancing Translational Sciences (NCATS).
Only some compounds are listed: those with a hit (about 11% of all), similar ones and a draw of the others.
Luciferase inh = blocks purified firefly luciferase enzyme activity; P08659; purified P. pyralis luciferase, luminescence, biochemical; Potency, µM (series often up to 115 µM), most hits filed as inhibitors; 76,000 compounds, 2.5% hits; further: nearly all actives have a fitted effect of over 65% in size
Target sequence (P08659 whole entry, looked up): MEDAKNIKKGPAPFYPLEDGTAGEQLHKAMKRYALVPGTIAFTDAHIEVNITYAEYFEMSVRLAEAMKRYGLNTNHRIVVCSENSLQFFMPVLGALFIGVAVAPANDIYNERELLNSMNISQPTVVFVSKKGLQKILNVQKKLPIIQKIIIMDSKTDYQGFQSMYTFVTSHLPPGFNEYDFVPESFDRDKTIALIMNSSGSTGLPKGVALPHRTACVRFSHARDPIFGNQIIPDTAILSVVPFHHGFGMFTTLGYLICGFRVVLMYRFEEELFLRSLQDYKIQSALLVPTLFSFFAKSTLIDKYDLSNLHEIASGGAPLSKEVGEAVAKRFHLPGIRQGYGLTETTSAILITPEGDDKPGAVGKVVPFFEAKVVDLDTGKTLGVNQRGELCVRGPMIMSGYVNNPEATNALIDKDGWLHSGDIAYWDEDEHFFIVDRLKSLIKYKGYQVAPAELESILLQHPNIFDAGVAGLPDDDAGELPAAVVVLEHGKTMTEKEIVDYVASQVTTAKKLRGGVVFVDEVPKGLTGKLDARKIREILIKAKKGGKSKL
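Cell-free enzyme assay, 10nM P. pyralis luciferase, luciferin and ATP each at 10uM. Inhibition profiled over a 6-point titration, read as luminescence.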
HEK cytotox = kills HEK 293 cells; HEK 293 viability, ATP luminescence (CellTiter-Glo), 48-72 h; Potency, µM (titrated, usually from 115 µM), actives largely listed as inhibitors; 94,000 compounds, 6.6% hits; AID 1345083; further: nearly all actives have a fitted effect of over 60% in size
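Cytotoxicity was scored by loss of ATP-coupled luminescence (CellTiter-Glo) in HEK 293 cells. Compound treatment ran 48 or 72 hr at 37 degree Celsius, 5% CO2, 95% humidity.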
hNpr1 antagonist = antagonists of human natriuretic peptide receptor Npr1; P16066; HEK293 hNpr1 GloSensor cGMP, ANP-stimulated luminescence; Potency, µM (doses to about 46.3 µM), usual class: inhibitors; 76,000 compounds, 1.6% hits; AID 1347048; calls by dose curve; further: nearly all actives have a fitted effect of over 60% in size
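HEK293 cells stably expressing human Npr1 and cGMP GloSensor pGS-40F, loaded 2 h with 2% GloSensor reagent, given compound 30 min at room temperature. Luminescence read before and 20 min after 0.1 nM hNppA.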
NIH3T3 tox = cytotoxic compounds in NIH 3T3 cells; NIH 3T3 viability, CellTiter-Glo ATP luminescence, 48-72 h; Potency, µM (titrated, usually from 96.7 µM), hits mostly inhibitors; 94,000 compounds, 4.3% hits; further: nearly all actives have a fitted effect of over 55% in size
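Luminescent ATP readout (CellTiter-Glo, 10 min RT) after 48 or 72 hr compound exposure of NIH 3T3 cells seeded at 400 cells/well in 1536-well format; quantitative HTS.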
Of the large screens only hits and unclear results are named; the others gave an inactive call. Unless noted, the call rests on the fitted dose curve; in most records, active means well fitted curve in the direction sought with a large enough effect; inconclusive means small, poorly fitted or top-dose-only effect, or another doubt; inactive means no such curve, though single readings can be large; an effect the other way counts as inactive or inconclusive.

Oc1cccc(-c2cc(C3=CCOCC3)c3cncn3c2)c1	HEK cytotox inconclusive, NIH3T3 tox 100µM
CCn1nc(CC(C)C)cc1C(=O)N(C)Cc1cccc(-n2cccn2)c1	HEK cytotox 50µM, NIH3T3 tox inconclusive
COC(=O)[C@@H]1Cc2c([nH]c3ccccc23)[C@H]2C[C@H](NCc3cccs3)C[C@@H](c3ccccc3)N21	HEK cytotox inconclusive, NIH3T3 tox 25µM
OCC1CCN(Cc2cc3cc4c(cc3nc2-c2ccc(Cl)cc2)OCO4)CC1	Luciferase inh 32µM, HEK cytotox inconclusive, NIH3T3 tox inconclusive
COc1cc(CNC(=O)[C@@H]2C[C@@H](c3cccc(C(F)(F)F)c3)N(C)C2)cc(OC)c1	HEK cytotox inconclusive, NIH3T3 tox inconclusive
O=C(c1ccc2c(c1)OCO2)N1CCC2(C1)C(=O)N(c1ccccc1)c1ccccc12 (stereo unspecified)	HEK cytotox inconclusive (no result: Luciferase inh, hNpr1 antagonist)
CN(CCCN1c2ccccc2CCc2ccccc21)C(=O)[C@H]1CCC[C@@H](O)C1	HEK cytotox 35µM, NIH3T3 tox inconclusive
Cc1noc(C)c1-c1cc2cc(C(C)C)oc2c(NC(C)C)n1	HEK cytotox 89.1µM, NIH3T3 tox 79.4µM
CCOCCNC(=O)CNC(=O)c1cccc(-c2ccsc2)c1	none (no result: Luciferase inh, hNpr1 antagonist)
Cc1cccc(-c2ncc3c(n2)OCCN(c2cccc(C(F)(F)F)c2)C3=O)c1	Luciferase inh inconclusive, HEK cytotox inconclusive
O=C(C1CCCN(Cc2cccc(-c3ccc(F)cc3F)c2)C1)N1CCCC1 (stereo unspecified)	HEK cytotox 28.2µM, NIH3T3 tox inconclusive (no result: Luciferase inh, hNpr1 antagonist)
COc1ccc(F)c(-c2nc(COc3ccc(-n4cnnc4)cc3)c(C)o2)c1	HEK cytotox inconclusive, hNpr1 antagonist inconclusive, NIH3T3 tox inconclusive
Cn1ccnc1CN1C(=O)CO[C@H](c2ccc(NC(=O)c3ccc(C(F)(F)F)cc3)cc2)[C@H]1CO	Luciferase inh 35µM
COc1ccc2cc1Nc1ccc(cc1)C[C@H](NCc1cccc(O)c1)C(=O)N(C)[C@@H](C(=O)Nc1ccccc1)C2	HEK cytotox inconclusive, NIH3T3 tox inconclusive
CCC(=O)N1CCC2(CC1)CN(c1ccccc1)C2=O	none
COc1ccc(NC(=O)C2(C)CN(C)Cc3ccc(NCc4ccccc4)nc32)cc1 (stereo unspecified)	HEK cytotox inconclusive, NIH3T3 tox 45µM
O=C1CO[C@H]2CCN(Cc3ccccc3O)CC[C@@H]2N1c1ccccc1	NIH3T3 tox inconclusive
COc1ccc(-c2ccccc2C(=O)NC(C)C)nn1	none (no result: Luciferase inh, hNpr1 antagonist)
COCCCNC(=O)c1cn2cc(-c3cccc(C#N)c3)sc2n1	HEK cytotox inconclusive, NIH3T3 tox 45µM (no result: Luciferase inh, hNpr1 antagonist)
CC(C)(C)OC(=O)N1CC(Nc2ccc(Oc3ccccc3)cc2)C1	HEK cytotox 89.1µM, NIH3T3 tox inconclusive (no result: Luciferase inh, hNpr1 antagonist)
CNC(=O)c1ccc(NC(=O)c2nc(C(O)c3ccccc3F)oc2C)cc1 (stereo unspecified)	HEK cytotox inconclusive
CCOC(=O)C1CCCN(C(=O)c2nc3sccn3c2-c2ccncc2)C1 (stereo unspecified)	none (no result: Luciferase inh, hNpr1 antagonist)
CC(C)CCC(=O)NC1CCN(c2cnn(CC3CC3)c(=O)c2)CC1	HEK cytotox inconclusive
O=C(NCc1ccccc1Cl)C1CCN(C(=O)c2ccc(-c3cccs3)cc2)CC1	HEK cytotox inconclusive, NIH3T3 tox 40µM (no result: Luciferase inh, hNpr1 antagonist)
COc1ccc(-c2ccc(C(=O)NC3CC3)cc2)nn1	HEK cytotox 89µM, NIH3T3 tox inconclusive (no result: Luciferase inh, hNpr1 antagonist)
CC(=O)Nc1ccc(S(=O)(=O)N[C@H]2C[C@@H](c3nc(-c4ccccc4)no3)N(C)C2)cc1	Luciferase inh inconclusive, HEK cytotox 40µM, hNpr1 antagonist inconclusive, NIH3T3 tox inconclusive
O=C(NCc1ccc(F)cc1)C1CCN(C(=O)c2ncn3c2COC(c2ccc(Cl)cc2)C3)CC1 (stereo unspecified)	Luciferase inh inconclusive
c1ccc(CC2=NOC3(CCN(Cc4c[nH]c5ccccc45)CC3)C2)cc1	HEK cytotox 50µM, NIH3T3 tox 32µM (no result: Luciferase inh, hNpr1 antagonist)
Fc1ccc(CCNc2nccc(-c3cccnc3)n2)cc1	Luciferase inh inconclusive, HEK cytotox inconclusive, NIH3T3 tox inconclusive
Cc1ccc(-c2noc([C@@H]3Cc4nc[nH]c4CN3C(=O)c3ccccc3)n2)cc1	Luciferase inh 40µM
COc1ccc2[nH]c(CN3CCC(CCC(=O)NCc4ccc(F)cc4)CC3)c(C)c2c1	HEK cytotox 28µM, NIH3T3 tox inconclusive
CN(Cc1ccccc1C(F)(F)F)C(=O)c1cccc(Cl)c1	HEK cytotox 89µM, NIH3T3 tox inconclusive
O=C(NCc1nnc2cc(-c3nc(C4CC4)no3)ccn12)c1c(F)cccc1F	HEK cytotox 35.5µM, NIH3T3 tox inconclusive
CN(Cc1ccc(-c2ccccc2)cc1)C(=O)C(C)(C)C	Luciferase inh 35µM, HEK cytotox 63µM, NIH3T3 tox inconclusive
Cc1cc(=O)n(CC(=O)Nc2cc(Cl)ccc2C)c(N(C)Cc2ccccc2)n1	HEK cytotox 25.1µM, NIH3T3 tox inconclusive
CC1(COc2ccc(-c3nc(COc4ccccc4)no3)cn2)CCCNC1 (stereo unspecified)	Luciferase inh 35µM, HEK cytotox inconclusive, hNpr1 antagonist inconclusive, NIH3T3 tox inconclusive
CC(=O)N1CCC2(CC1)CC(N(Cc1ccc(F)cc1)C1CC1)CCO2 (stereo unspecified)	none
O=C(Nc1ccc(F)cc1)C1CCCN(c2nc3ncccc3o2)C1 (stereo unspecified)	none
COc1ccc(OC)c2nc(-c3cccc(Cl)c3)c(CN3CCCC(O)C3)cc12 (stereo unspecified)	HEK cytotox inconclusive, NIH3T3 tox inconclusive
COc1ccccc1CN1CCc2ncc(C(=O)Nc3ccccc3)n2CC1	HEK cytotox inconclusive, NIH3T3 tox inconclusive
O=C(c1cccs1)N1CCC2(CC1)SCC(=O)N2c1ccc(Cl)cc1	none
O=C(Nc1ccc(-c2cccc(F)c2)cc1)C1CCCN1Cc1cnc[nH]1 (stereo unspecified)	Luciferase inh inconclusive, NIH3T3 tox inconclusive
CSc1ccc(CNC(=O)c2ccc3c(c2)N(C)C2CCCCN2C3=O)cc1 (stereo unspecified)	Luciferase inh inconclusive, HEK cytotox inconclusive
COc1cccc(-c2ncc3c(n2)OCCN(Cc2ccc(F)cc2F)C3=O)c1F	Luciferase inh 15.8µM, HEK cytotox inconclusive
Cn1cc(C(=O)NCC2CN([S+](=O)([O-])c3ccccc3Cl)CC23CN(c2ccccc2)C3)cn1 (stereo unspecified)	HEK cytotox inconclusive
CN1CC2(CCN(Cc3ccc(-c4ccc(Cl)cc4)o3)C2)OC1=O (stereo unspecified)	HEK cytotox inconclusive, NIH3T3 tox inconclusive
